Consider 63 molecules from PubChem BioAssay AID2314 (National Center for Advancing Translational Sciences (NCATS), 2010).

Among all 300,000 compounds or so, about 37,000 (12%) were called active. Cut-off read from the data, not from the text of the source: active = max response mostly above about 13% (no sharp cut-off); inactive = mostly below about 14%. What follows is part of a selection rich in actives, with near analogues and random picks from the rest.

The nature of the test: Cycloheximide Counterscreen for Small Molecule Inhibitors of Shiga Toxin. Note: read at 38.3 µM for the half of the compounds with a filed dose; 0% is about no effect. As to conditions: cell reporter, cycloheximide protein synthesis inhibition counterscreen; stronger effect = higher value.
As to `COC(=O)c1ccc(CN2CCCC(C(=O)Nc3cccc(-n4cnnn4)c3)C2)cc1` (stereo not drawn), the max response was -1.47% (inactive).

On to `CCOc1cc(/C=C2\C(=N)N3N=C(C)SC3=NC2=O)ccc1OCCOc1ccccc1`, for which the max response was -1.53% (inactive).

For `CC(C)c1cc(NCc2ccccn2)n2c(nc3ccccc32)c1C#N`, the max response was 9.39% (inactive).

For `Cc1noc(C)c1CCC(=O)O`, the max response was -2.43% (inactive).

Turning to `COc1ccc(C/C(C)=N/NC(=O)c2ccncc2)cc1`, the max response is 3.76% (inactive).

Turning to `NC(=O)c1cc(S(=O)(=O)NCCCc2ccco2)cs1`, the max response is -2.26% (inactive).

For `Cc1ccc(CNC(=O)C2CCCN2S(=O)(=O)c2ccc3c(c2)C(C)(C)C(=O)N3C)cc1` (stereo not drawn), the max response was -3.55% (inactive).

Turning to `CN(C)c1ccnc2sc(C(=O)c3ccccc3)c(N)c12`, the max response was 57.9% (active).

Regarding `Cc1ccccc1OC/C(O)=C(\C#N)c1nc2ccccc2[nH]1`, the max response is 0.892% (inactive).

With `Cc1ccc(OCc2n[nH]c(=S)n2-c2ccccc2)cc1`, the max response was -8.01% (inactive).

Consider `Cc1cc(=O)oc2c(C)c(OC(C)C(=O)NC3CCN(Cc4ccccc4)CC3)ccc12` (stereo not drawn), for which the max response was -2.67% (inactive).

Consider `COc1cc(CN2CCC(n3nccc3NC(=O)CCCc3ccccc3)CC2)ccc1O`, for which the max response is -1.56% (inactive).

As to `COC(=O)c1c(NC(=O)COc2ccc(Cl)cc2Cl)sc2c1CC(C)(C)NC2(C)C`, the max response is 0.749% (inactive).

As for `CC1(C)C=C2[C@H]3CC[C@@H]4[C@@]5(C)CCC(=O)C(C)(C)[C@@H]5CC[C@@]4(C)[C@]3(C)CC[C@@]2(C(=O)O)CC1`, the max response was 4.36% (inactive).

Take `CCC(=O)Nc1nnc(S(=O)(=O)N2CCCc3ccccc32)s1`: the max response is 1.29% (inactive).

On to `COc1ccc(C=C(C#N)C#N)c(CSc2ccccn2)c1`, for which the max response was -3.44% (inactive).

For the molecule `O=C(CSc1nnc(-c2ccncc2)o1)NCc1ccc(Cl)cc1`, the max response was -4.87% (inactive).

On to `O=C(NC(=S)NC1CCS(=O)(=O)C1)c1cccc([N+](=O)[O-])c1` (stereo not drawn), for which the max response is -1.9% (inactive).

Turning to `CCOCCCNc1nc(-c2ccccc2)nc2ccccc12`, the max response is 7.13% (inactive).

Turning to `Cc1c(C)c(C)c2[nH]c(=S)[nH]c2c1C`, the max response was 0.294% (inactive).

As for `O=C(Nc1ccc(Br)cn1)c1ccc([N+](=O)[O-])cc1Cl`, the max response is 51.7% (active).

For `N#CC(C#N)=Cc1cc(O)c(O)c([N+](=O)[O-])c1`, the max response is 37% (active).

On to `CCCCc1ccc(NC(=S)N2CCCC(CO)C2)cc1` (stereo not drawn), for which the max response is 39.3% (active).

Take `CCCc1nc2oc3c(OCC)ncnc3c2c2c1COC(C)(C)C2`: the max response is -2.02% (inactive).

Consider `CCCN1Cc2cccc(C(=O)Nc3ccc(S(=O)(=O)N4CCCCCC4)cc3)c2C1=O`, for which the max response was -1.84% (inactive).

In the case of `c1ccc(-c2nnc(SCc3nc4ccccc4[nH]3)o2)cc1`, the max response was 10.9% (inactive).

With `CCOC(=O)c1ccc(-n2c(CCC(=O)O)ccc2-c2ccccc2)cc1`, the max response was -3.35% (inactive).

Take `CCc1nnc(NC(=O)c2nc3nccc(C)n3n2)s1`: the max response was -2.71% (inactive).

`O=C(O)c1c(NC(=O)N2CCCC2)sc2c1CCCC2`: the max response was 25.7% (active).

As to `CSc1nsc(SCC(=O)Nc2cc(C(=O)O)ccc2C)n1`, the max response was 1.8% (inactive).

For the molecule `O=C(COC(=O)Cn1cnc2ccccc2c1=O)NCC12CC3CC(CC(C3)C1)C2`, the max response was -1.91% (inactive).

With `CCCOc1ccc(NC(=O)C2CCCNC2=O)cc1` (stereo not drawn), the max response was 16.5% (inactive).

As to `CN(C)c1ccc(Nc2c3c4c(cccc4n(C)c2=O)C(=O)c2ccccc2-3)cc1`, the max response was 3.88% (inactive).

On to `CCOC(=O)c1sc(/N=C/C2=C(O)CC(C)(C)CC2=O)c(C(=O)OCC)c1C`, for which the max response was 65.5% (active).

`CCN(CC)C(=O)c1ccc(NC(=O)c2sccc2-c2ccccc2)cc1`: the max response was 0.344% (inactive).

In the case of `CCOC(=O)CSc1nnc(CNc2nc(-c3ccccc3)cs2)n1C`, the max response is -0.673% (inactive).

`CN(C)c1ccc(N/C=C/C(=O)C(F)(F)F)cc1`: the max response is 55.6% (active).

On to `O=C(CSc1ccccc1)Nc1ccc(C(=O)Nc2cccc(O)c2)cc1`, for which the max response is 32.4% (active).

As to `C=CCOc1cccc(CNCc2cccnc2)c1`, the max response is 1.07% (inactive).

Consider `COc1ccc(C(=O)NC2CCN(C(=S)NCCc3ccccc3)CC2)cc1`, for which the max response is -2.31% (inactive).

In the case of `Cc1nc(N2CCOCC2)nc2c1CCCC2`, the max response is 9.25% (inactive).

Consider `COc1cc2c(cc1OC)C(C)N(S(=O)(=O)c1cnc(Cl)c(Cl)c1)CC2` (stereo not drawn), for which the max response is 11.2% (inactive).

With `Cc1cccnc1CCNC(=O)C1CCC(=O)N(Cc2cccc(F)c2)C1` (stereo not drawn), the max response was -2.2% (inactive).

As for `COCC(=O)N1CCc2ccc(NC(=O)c3ccccc3Cl)cc2C1`, the max response is -1.85% (inactive).

Consider `Cc1cccc(N2CCN(C(=O)c3cnn4c(C(F)F)cc(-c5ccccc5)nc34)CC2)c1C`, for which the max response was -1.97% (inactive).

Turning to `O=C(Nc1nncs1)c1ccccc1NS(=O)(=O)c1cccs1`, the max response is 2.77% (inactive).

Consider `COc1cc(NC(=O)c2ccc(-c3csc(C)n3)cc2)c(OC)cc1Cl`, for which the max response was -4.02% (inactive).

Consider `CO/N=C(/CS(=O)(=O)c1ccc(Br)cc1)c1ccc(OC)cc1`, for which the max response was 0.74% (inactive).

As to `COC(=O)c1scc(C)c1NC(=O)CSc1ccc(Cl)cc1`, the max response was -0.926% (inactive).

In the case of `Cc1ccc(-c2cnc(NC(=O)CCC(=O)N(C)Cc3ccccc3)n2C)cc1`, the max response is 1.02% (inactive).

As to `Cc1ccc(Nc2ccccc2N)cc1`, the max response was 33.2% (active).

`CC(=O)Oc1ccc(C(=O)Nc2nccs2)cc1`: the max response was 11.1% (inactive).

As to `Cc1nc(NC(=O)c2ccc3c(c2)OCCO3)ccc1Br`, the max response was 57.9% (active).

For the molecule `O=C(Nc1nnc(SCc2c(Cl)cccc2Cl)s1)C1CCCO1` (stereo not drawn), the max response was 28% (active).

`COc1ccc(C(=O)C2CCCN(C(=O)c3cc(C)on3)C2)cc1F` (stereo not drawn): the max response is 1.02% (inactive).

As to `Cc1cccc(C2=N/C(=C/c3cccs3)C(=O)O2)c1`, the max response is 29.6% (active).

`N#Cc1c(NC(=O)C2CCCO2)sc2c1CCCCC2` (stereo not drawn): the max response was 48.6% (active).

As for `CCOC(=O)N1CCN(Cc2nc(N)nc(Nc3ccc(C)cc3)n2)CC1`, the max response was 5.78% (inactive).

In the case of `COC(=O)c1ccc2ccccc2c1OC1OC(CO)C(O)C(O)C1NC(C)=O` (stereo not drawn), the max response was 0.801% (inactive).

Regarding `CC(=O)N1c2ccc(S(=O)(=O)N3CCC(C(=O)NC4CCCC(C)C4C)CC3)cc2CC1C` (stereo not drawn), the max response is 4.81% (inactive).

With `Cc1ccc(C)n1-c1ccncc1`, the max response was -5.57% (inactive).

`CCn1cc(CN2CCC(n3nccc3NC(=O)CCCc3ccccc3)CC2)c(C)n1`: the max response is -2.15% (inactive).

Turning to `Cc1ccc(C)c(OCc2cc(C(=O)N3CCN(c4cnccn4)CC3)no2)c1`, the max response is 19.7% (inactive).
